Reference: the OligoGym collection

target: SEC11C; assay: pooled miR-30 sensor sort-seq; sequence = guide strand; settings: shRNA

Point of comparison: ATTATTATCTCCTTTAGTCAGA, sensor-assay potency score (higher = more potent) -0.731. Against it:
- TCATGAACTTTGATTACTCTGT — higher, 0.434
- ATCTTTTTCATGAACTTTGATT — lower, -1.19
- TGAACTTTGATTACTCTGTGAA — higher, 0.177
- TTGGAATGTCTCGTCCTTCAAC — lower, -1.07

target: SEC22B; assay: as above; settings: shRNA

Point of comparison: TAGCCTTTGAATCCAATGCTGA, sensor-assay potency score (higher = more potent) -0.568. Against it:
- TCAATGTAGAGCTTCTTGGTTT — higher, -0.305
- TTTCCTGAAAATATACACCTAC — higher, 0.224
- TTTCAGGACATCTCTTTTCTTG — higher, -0.395
- TTCATTTTCAGGACATCTCTTT — higher, 0.0656
- TTCTAATACACATCTCTGTGAG — higher, 0.118
- TAATATAATTCACTTACCCTAA — higher, -0.417
- TTGGATTCTAATACACATCTCT — higher, 0.391
- TCGAGCACAACTGTCAATGTAG — higher, 0.24
- TCTAATACACATCTCTGTGAGC — higher, -0.275
- TCGTTGTAACACTTCTTCGATA — lower, -1.15

target: SEC61B; assay: as above; settings: shRNA

Point of comparison: ATCTTCTGTGTAGAATCGCCAC, sensor-assay potency score (higher = more potent) -0.702. Against it:
- TTCCTCTGCCGGACAGTGGATC — lower, -1.27
- TAAAACAGCAAGCTTACAGAAA — lower, -1.05
- TTCTGTGTAGAATCGCCACATC — higher, -0.647
- TCTTCTGTGTAGAATCGCCACA — lower, -0.746
- ATGTGCAACATAAATACAGAAG — lower, -1.59
- TAGAATCGCCACATCCCCCCGG — higher, -0.342
- ATAACCAATACTGGAACAGGGC — lower, -0.892
- AAATGTGCAACATAAATACAGA — lower, -1.05
- TGCAACATAAATACAGAAGCGA — higher, -0.661
- TGGAACAGGGCCAACTTTGAGC — lower, -1.17
- TACTGGAACAGGGCCAACTTTG — lower, -1.5

target: SEC62; assay: as above; settings: shRNA

Point of comparison: TTTGTTGGACAGTTGAATCGAA, sensor-assay potency score (higher = more potent) 0.088. Against it:
- TTGTTGGACAGTTGAATCGAAG — lower, -1.44
- TAAAGCTTCCTCTCCTTTCTTG — higher, 0.192
- TATGTCTTTATCATATTTCATT — lower, -1.38
- TTATGTACAGAATACACTTTAC — lower, -1.09
- TAAATAAAGCTTCCTCTCCTTT — lower, -0.505
- TGACTTTTCCTCACTGTCGGAC — lower, -0.575
- TAGTCAACCACAGACTCCCTGG — lower, -0.485
- TCCATTTCCACTACTGTGCTGG — lower, -0.484
- TTCAATATGGTAATCAGCCAAC — lower, -1.13
- TTTAAGTCTGCTTTTGGTCCTT — higher, 0.441
- TTCTATAAAATGAAGGACCGAA — lower, -0.0759
